From PubChem
This is a sample that favours compounds with a hit; in the whole collection about 2.5% have one here.
Mcl1 Noxa PPI – Mcl-1/Noxa interaction inhibition; Q07820; TR-FRET Mcl-1/Noxa peptide binding, 2 h; inhibition, % at 21.7 µM; 220,000 compounds, 1.5% hits; AID 1022;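 active means compounds that cut the protein-peptide binding signal by more than 50% relative to plate controls in a single-dose test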;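 further: His-tagged Mcl-1 with rhodamine Noxa BH3 peptide and terbium anti-His antibody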
MCL1-BIM inh – inhibitors of human MCL1 binding to BIM-BH3 peptide | inhibition, % at 10.9 µM | GST-MCL1 / FITC-Bim-BH3 fluorescence polarization | AID 2057 | Q07820 | 320,000 compounds, 0.68% hits;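 active means inhibition above the mean inhibition of all tested compounds plus 3 SD, set per campaign, cut at about 40% in these data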;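 further: higher means more loss of mP so more displacement of Bim peptide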
14-3-3 Bad PPI – disrupts binding of bovine 14-3-3 zeta to phospho-Bad peptide | TR-FRET 14-3-3zeta/Dy647-pBad peptide displacement, 1 h | inhibition, % at 21.7 µM | 220,000 compounds, 0.71% hits | AID 781;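 active means inhibition above about 70%, limit read from the data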
Target sequence (P63103 whole entry, looked up): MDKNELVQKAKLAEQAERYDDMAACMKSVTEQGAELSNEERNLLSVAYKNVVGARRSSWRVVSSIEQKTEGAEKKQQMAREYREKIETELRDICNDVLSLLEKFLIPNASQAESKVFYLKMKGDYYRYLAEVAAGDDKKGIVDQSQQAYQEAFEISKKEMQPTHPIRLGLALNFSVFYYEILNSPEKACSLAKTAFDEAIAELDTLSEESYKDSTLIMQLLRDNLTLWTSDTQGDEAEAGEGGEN
Mcl-1 Bim block – disrupts Bim peptide binding to human Mcl-1. Q07820. Bead-based flow cytometry, Bim peptide-Mcl-1 binding. inhibition, % at 10 µM. 190,000 compounds, 0.1% hits. AID 1009; in the data active means inhibition above about 40%
Mcl1 Bid PPI – disrupts binding of human Mcl-1 to Bid peptide; Q07820; TR-FRET Mcl-1/Bid-Dy647 peptide binding, 1536-well; inhibition, % at 21.7 µM; 220,000 compounds, 0.97% hits; AID 1021;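 active means compounds that cut the binding signal by more than half at the single screening dose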;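 further: His-tagged Mcl-1 with europium anti-His antibody binding Bid BH3 peptide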
Bcl-xL conf – Bcl-xL (human) inhibition, MCL1 counter-screen confirmation; 1,700 compounds, 54% hits; AID 2166; shares compounds with MCL1-BIM inh; inhibition, % at 10.9 µM; GST-Bcl-xL / FITC-Bim BH3 peptide FP binding;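 active means inhibition above a cutoff equal to the mean inhibition of all tested compounds plus 3 SD, cut at about 30% in these data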
Target sequence (Q07817 whole entry, looked up): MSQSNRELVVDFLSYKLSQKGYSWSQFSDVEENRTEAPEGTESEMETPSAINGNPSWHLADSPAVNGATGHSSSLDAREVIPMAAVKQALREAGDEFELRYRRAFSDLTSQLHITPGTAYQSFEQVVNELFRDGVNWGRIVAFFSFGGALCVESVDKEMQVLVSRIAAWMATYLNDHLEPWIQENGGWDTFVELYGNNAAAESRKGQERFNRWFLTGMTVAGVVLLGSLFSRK
MCL1 inh confirm – confirmation of human MCL1 and BIM-BH3 interaction inhibitors; AID 2168; inhibition, % at 10.9 µM; GST-MCL1 / FITC-Bim-BH3 fluorescence polarization; 1,700 compounds, 61% hits; shares compounds with MCL1-BIM inh;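 active means inhibition above the average of all tested compounds plus 3 SD, cut at about 40% in these data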
A number is an active result; 0 = inactive; - = not tested or not shown; ! = a repeat was not active.

SMILES	Mcl1 Noxa PPI	MCL1-BIM inh	14-3-3 Bad PPI	Mcl-1 Bim block	Mcl1 Bid PPI	Bcl-xL conf	MCL1 inh confirm
COc1ccccc1C1C2=C(CCCC2=O)N(CC(=O)O)C2=C1C(=O)CCC2	-	47	-	-	-	0	0
O=C(NCc1cccnc1)/C(=C\c1ccc(-c2cccc(Cl)c2)o1)S(=O)(=O)c1ccccc1	0	0	0	0	0	-	-
O=C(O)CCCNc1cc(N2CCN(C(=O)c3ccco3)CC2)c2noc3c2c1C(=O)c1ccccc1-3	-	156.9	-	-	-	192.6	163.6
COc1ccccc1N1CCN(/N=C/c2cccc(O)c2)CC1	0	0	0	0	0	-	-
COCCN1C(=O)/C(=C2/C(=O)N(CC(=O)Nc3ccccc3Cl)c3ccccc32)SC1=S	-	0	-	-	-	-	-
CCn1c(=S)[nH]c2c(c1=O)C(C)(C)Cc1ccccc1-2	0	-	0	0	0	-	-
COc1ccccc1CNC(=O)COC(=O)c1cc(-c2ccco2)nc2ccccc12	92.2	71.8	0	0	0	34.5	71.0
CCn1c(SCC(=O)c2ccc(O)c(O)c2)nnc1-c1ccccc1OC	0	44.8	0	0	0	0	40.8
COc1cc(O)c(C(=O)/C=C/c2ccccc2)c(OC)c1	0	0	0	-	0	-	-
COc1ccc(F)c(CN2CCC(N3CCC(C(=O)N4CCOCC4)CC3)CC2)c1	0	0	0	0	0	-	-
COCc1cc(=O)oc2cc(NC(=O)c3ccc(C(C)(C)C)cc3)ccc12	-	0	-	-	-	-	-
Cc1ccc2nc(-c3ccc(O)c(O)c3)cn2c1	-	40	-	-	-	61	82
O=C(O)C1Nc2ccc(Br)cc2C2C=CCC12 (configuration not stated)	-	101	-	-	-	67	107
Cc1cccc(NC(=O)COC(=O)c2cccc3c2C(=O)c2ccccc2C3=O)c1C	0	0	0	0	0	-	-
CCOc1ccc(S(=O)(=O)Nc2nc3ccccc3nc2-n2ccc(=NC(=O)c3cccs3)cc2)cc1	0	0	0	0	0	-	-
Cn1cc(CN2CCC(C(=O)Nc3cccc(-c4cccc(F)c4)c3)CC2)cn1	-	82	-	-	-	0	0
Cc1ccc(S(=O)(=O)N2CCOCC2)cc1NC(=O)CN1CCN(C)CC1	-	0	-	-	-	-	-
Cc1ccc(Sc2cc(C(=O)NCCCN(C)C)c3ccccc3n2)cc1	-	86	-	-	-	0	0
O=C(O)CN1C(=O)/C(=C\c2cc(Br)ccc2OCc2ccc([N+](=O)[O-])cc2)SC1=S	-	72	-	-	-	37	61
O=C1NC(=S)S/C1=C/c1ccc(OC(=O)c2ccco2)cc1	-	0	-	-	-	-	-
CCC1(C(=O)OC)NC(c2ccccc2OC)C2C(=O)N(C)C(=O)C21 (configuration not stated)	0	58	0	0	0	0	0
N#CCc1nc2c3c4c(sc3ncn2n1)CCCC4	0	-	0	0	0	-	-
CCC1=NN2C(=N)/C(=C\c3ccc(SCc4ccco4)o3)C(=O)N=C2S1	63.7	0	0	0	0	-	-
C=CCn1c(SCC(=O)c2ccc(O)c(O)c2)nnc1-c1cccnc1	58.0	40.8	0	-	0	0	47.2
O=C(/C=C/c1ccco1)N(c1ccccn1)c1ccccn1	61.6	56.5	0	0	0	0	52.7
SMILES	Mcl1 Noxa PPI	MCL1-BIM inh	14-3-3 Bad PPI	Mcl-1 Bim block	Mcl1 Bid PPI	Bcl-xL conf	MCL1 inh confirm
Cc1ccc(/C=C2\SC(=S)N(C3CCS(=O)(=O)C3)C2=O)o1 (configuration not stated)	0	0	0	0	0	-	-
CC1=CC(=Nc2c(C)n(C)n(-c3ccccc3)c2=O)C=CC1=O	0	126	0	-	0	0	0
CCc1cc2cc3c(cc2nc1SCC(=O)Nc1cc(C)on1)OCO3	0	0	82.4	0	0	-	-
Nc1ccc(C(=O)OCc2nc3cc4ccccc4cc3[nH]2)cc1	0	0	0	0	0	-	-
O=C(O)C1C2C=CC(C2)C1C(=O)NC1CCS(=O)(=O)C1 (configuration not stated)	0	0	0	0	0	-	-
CCCN(CCC)C(=O)c1ccc2c(c1)N(CC)C(=O)c1ccccc1S2(=O)=O	-	126.7	-	-	-	0	0
CCOC(=O)C1Nc2ccc(Br)cc2C2C=CCC12 (configuration not stated)	-	44	-	-	-	0	0
Cc1cc(C)c(NC(=O)C(C)Sc2nnc(-c3ccco3)n2-c2ccccc2)c(C)c1 (configuration not stated)	0	-	0	0	0	-	-
Cc1cccc(C)c1OCC(O)CN1CCN(c2ccccn2)CC1 (configuration not stated)	0	0	0	0	0	-	-
CC(=O)O[C@H]1CC[C@@]2(C)C(CCC3C2CC[C@]2(C)OC(=O)CCC32)C1 (some centres not stated)	0	0	0	0	0	-	-
Cc1ccccc1CNC(=O)Cn1ccc2cc(S(=O)(=O)N3CCCCCC3)ccc21	-	0	-	-	-	-	-
COc1ccc(CCNC(=O)C2(C)CCC(=O)N2CCC(C)C)cc1OC (configuration not stated)	0	0	0	0	59	-	-
CCOc1ccc(NC(=O)NCc2cccn2C)cc1	-	0	-	-	-	-	-
CC(C)OC(=O)c1c2c(n3ccccc13)C(=O)c1ccccc1C2=O	0	122	0	0	0	136	151
Cc1cccc(C(=O)Oc2ccccc2/C=N/NC(=O)c2ccc(NC(=O)C(C)(C)C)cc2)c1	0	0	0	0	0	-	-
O=C1NC(=S)S/C1=C\c1ccc(SCc2ccco2)o1	98.3	75.5	0	0	62.0	-	-
CC1=NN(c2ccccc2)C(=O)/C1=C\c1c(C)[nH]n(-c2ccccc2)c1=O	0	0	0	0	0	-	-
CCCCOc1[nH]c2nc(-c3ccco3)n(Cc3ccco3)c(=N)c2c1C#N	0	163	0	0	0	90	123
Cc1ccc2c(c1)c(C)c(C)n2CC(O)Cn1nc(C)cc1C (configuration not stated)	0	0	0	0	0	-	-
O=c1cc(-c2ccc(O)c(O)c2)oc2c1ccc1ccccc12	-	45	-	-	-	0	45
COc1ccc([N+](=O)[O-])cc1NC(=O)Nc1ccccc1	0	0	0	0	0	-	-
C=CCn1c(CNC(=O)c2ccco2)nnc1SCC(=O)Nc1cccc(Br)c1	0	0	0	0	0	-	-
COC(=O)CN(c1ccccc1C)S(C)(=O)=O	0	83	0	0	0	0	0
CC(C)CCOCC1CC2(CC(C)(c3csc(N)n3)OC2=O)C(=O)O1 (configuration not stated)	0	167.9	0	0	0	0	0
N#Cc1c(SCC(=O)Nc2nc3ccc(Br)cc3s2)sc2c(O)cc(=O)[nH]c12	-	47.8	-	-	-	0	54.1
SMILES	Mcl1 Noxa PPI	MCL1-BIM inh	14-3-3 Bad PPI	Mcl-1 Bim block	Mcl1 Bid PPI	Bcl-xL conf	MCL1 inh confirm
O=C(CN1C(=O)/C(=C2\SC(=S)N(CCS(=O)(=O)O)C2=O)c2ccccc21)Nc1cccc(Br)c1	-	102.7	-	-	-	0	94.4
CCc1nnc(NC(=O)c2ccncc2)s1	0	0	0	0	0	-	-
COC(=O)c1ccc2c(c1)NC(=O)c1ccccc1S2	-	0	-	-	-	-	-
COc1ccc(C(=O)N/N=C(\C)c2ccc3c(c2)C2C=CCC2C(c2ccccc2)N3)cc1 (configuration not stated)	0	56	0	0	0	0	0
COc1cccc(NS(=O)(=O)c2cc3[nH]c(=O)c(=O)[nH]c3cc2C)c1	-	0	-	-	-	-	-
CC1(C)CC(=O)C(C=Nc2cccnc2/N=C/C2=C(O)CC(C)(C)CC2=O)=C(O)C1	0	63.2	0	0	0	0	0
CC1(C)Cc2c(C#N)c(N3CCN(C(=O)c4ccccc4)CC3)nc(Cc3ccccc3)c2CO1	0	0	0	0	0	-	-
